Each structure is given as a SMILES string. The source made the active and inactive calls. How the calls were made is not given here. Where a SMILES comes first, the peptide text is derived from it. The star is where a group is joined. Boc = CC(C)(C)OC(=O)*

In general, inhibition refers to the relative decrease from the control value, in per cent.

In this test the target is Pantothenate synthetase (Mycobacterium tuberculosis (strain ATCC 25618 / H37Rv)) (UniProt P9WIL5). The test is described as follows: Recombinant Mtb pantothenate synthetase (PanC) inhibitors, coupled enzyme, confirmatory (AID 375).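 Further: 0% = full reaction with vehicle and 100% = no enzyme background.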 Conditions: coupled enzyme assay; at 10 µM, active compounds read high.
Chain of Pantothenate synthetase (Mycobacterium tuberculosis (strain ATCC 25618 / H37Rv)) (P9WIL5 whole entry, looked up): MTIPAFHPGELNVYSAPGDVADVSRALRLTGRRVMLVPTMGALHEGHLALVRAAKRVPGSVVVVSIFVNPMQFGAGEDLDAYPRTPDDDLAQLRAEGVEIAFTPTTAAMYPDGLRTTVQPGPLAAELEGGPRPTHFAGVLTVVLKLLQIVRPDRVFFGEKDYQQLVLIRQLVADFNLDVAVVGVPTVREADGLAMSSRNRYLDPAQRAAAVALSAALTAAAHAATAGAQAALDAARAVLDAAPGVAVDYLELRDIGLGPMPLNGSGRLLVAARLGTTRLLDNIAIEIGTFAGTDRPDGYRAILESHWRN
Take `O=C(CNc1ccc(Oc2ccccc2)cc1)N1CCOCC1`: the inhibition was 0% (inactive).
Turning to `Cc1cnc(C(=O)OCC(=O)Nc2ccc(Cl)cc2Cl)cn1`, the inhibition is 8% (inactive).
For `CCCCn1cnc2c1c(=O)n(C)c(=O)n2C`, the inhibition is 2% (inactive).
As to `COc1ccc(CN(C(=O)CSc2nnc(-c3ccccc3F)o2)c2ccc(F)cc2)cc1`, the inhibition is 0% (inactive).
Next, `CCNS(=O)(=O)c1c(C)cc(N2CCCC2=O)cc1C`: 6% (inactive); `Cn1c(SCC(=O)c2cc3ccccc3o2)nnc1-c1ccccc1`: 1% (inactive); `NS(=O)(=O)c1ccc(CCNC(=O)c2cccnc2)cc1`: 1% (inactive).
Take `CCOC(=O)c1sc(NC(=O)CSc2nnc3c4ccccc4n(CC)c3n2)nc1C`: the inhibition was 3% (inactive).
Regarding `O=S(=O)(c1ccc2c(c1)OCCO2)N1CCN(Cc2ccc3c(c2)OCO3)CC1`, the inhibition is 4% (inactive).
Consider `CCc1c(C)nc2ncnn2c1N1CCC(C(=O)NCc2cccc(OC)c2)CC1`, for which the inhibition was 0% (inactive).
As for `Cc1cc(N2CCN(C3CCCC3)CC2)n2c(nc3ccccc32)c1C#N`, the inhibition was 0% (inactive).
Next, `COc1ccc(C2=Nn3c(nnc3-c3ccccc3)SC2)cc1OC`: 0% (inactive); `CCCc1nnc(NC(=O)NCCN2C(=O)C3C4C=CC(C4)C3C2=O)s1` (stereo not given): 0% (inactive); `CCn1nc(CC(=O)Nc2nnc(CC(=O)N3CCCCC3)s2)c2ccccc2c1=O`: 0% (inactive).
Take `Cc1c(C(=O)O)oc2ccc(S(=O)(=O)NCCC3=CCCCC3)cc12`: the inhibition is 2% (inactive).
On to `CCC(c1nnnn1C(C)(C)C)N1CCN(C2CCCC2)CC1` (stereo not given), for which the inhibition was 4% (inactive).
Consider `CC1(C)CC(=O)C2=C(C1)Nc1ccccc1N=C2`, for which the inhibition was 0% (inactive).
Next, `O=C(c1ccco1)N1CCN(c2nc(C(F)(F)F)nc3c2nnn3Cc2ccccc2)CC1`: 0% (inactive).
With `CC(NC(=O)OC(C)(C)C)C(=O)N1CCCC1C(=O)NC(Cc1ccccc1)C(N)=O` (stereo not drawn) (Boc-Ala-Pro-Phe-NH2; configuration not given here) the figure was 7% (inactive); with `COC(=O)c1ccccc1S(=O)(=O)N(Cc1cc2cc3c(cc2[nH]c1=O)OCO3)C1CCCCC1`, 1% (inactive).
As to `Clc1ccc(Cl)c(-c2nn3c(Cn4cnc5ccccc54)nnc3s2)c1`, the inhibition is 0% (inactive).
With `C[C@]12CC[C@@H]3c4ccc(OS(=O)(=O)O)cc4CC[C@H]3[C@@H]1CCC2=O` the figure was 0% (inactive); with `O=C(c1cc2nc(-c3ccco3)cc(C(F)(F)F)n2n1)N1CCN(c2ccccn2)CC1`, 6% (inactive).
Take `COC(=O)c1ccc(C(=O)OC)c(NC(=O)Nc2ccc3c(c2)OCO3)c1`: the inhibition was 0% (inactive).
Take `CC1CC(C)CN(CCCNC(=O)c2ccc3c(c2)NC(=O)C(N2CCCCC2)S3)C1` (stereo not given): the inhibition is 0% (inactive).
Turning to `O=C(Nc1ccc(Cc2ccncc2)cc1)C1CC1`, the inhibition is 0% (inactive).
Next, `CCN(CC)CCOC(=O)c1c(C)oc2ccc(O)cc12`: 0% (inactive).
Turning to `Cc1cccc(N(C)C(=O)c2cc3cc4ccc(C)cc4nc3o2)c1`, the inhibition is 0% (inactive).
Next, `CN(C)S(=O)(=O)n1cnc(-c2ccccc2)c1-c1ccccc1`: 4% (inactive).
Next, `Cc1ccccc1-n1c(=O)cc(N2CCN(C(=O)c3ccco3)CC2)[nH]c1=O`: 0% (inactive).
In the case of `O=C(CSc1nnc(-c2ccncc2)n1-c1ccc(F)cc1)NC(=O)NCc1ccco1`, the inhibition is 0% (inactive).
In the case of `Cc1ccc(S(=O)(=O)CC2CSc3nnc(C)c(=O)n32)cc1` (stereo not given), the inhibition was 0% (inactive).
Next, `Cc1c(NC(=O)CSc2nnc3sc4ccccc4n23)c(=O)n(-c2ccccc2)n1C`: 0% (inactive); `O=C(CCCCCn1c(=O)[nH]c2ccsc2c1=O)N1CCCCC1`: 5% (inactive).
For `COc1ccc(CCNc2oc(-c3ccco3)nc2C#N)cc1`, the inhibition is 2% (inactive).
On to `Cc1nc(NC(=O)c2csc3ccccc23)sc1C`, for which the inhibition was 0% (inactive).
In the case of `CCOC(=O)N1CCN(C(=O)CN(Cc2ccccc2)S(=O)(=O)c2ccc(OC)c(C)c2)CC1`, the inhibition is 5% (inactive).
With `CN1CCN(Cc2nc3c(c(=O)[nH]c(=O)n3C)n2CCc2ccccc2)CC1` the figure was 0% (inactive).
`COc1ccc(-c2nnnn2C)cc1S(=O)(=O)NCc1ccccc1`: the inhibition was 1% (inactive).
Next, `O=S(=O)(NC1CCCC1)c1ccccc1Cl`: 0% (inactive).

These data come from PubChem BioAssay.
